In the library only some 6.3% were active in any assay of this set; here they are far more common.
Gal4-VP16 FLuc = Gal4-VP16 reporter inhibition counter-screen; Potency, µM (highest dose often 53.6 µM), without a hit: at the top dose activity, negative = inhibition, hits mostly inhibitors; Drosophila S2 Gal4-VP16 UAS-luciferase, luminescence, 20 h; 310,000 compounds, 3.5% hits;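 note: Gal4-VP16 expression switched on by copper sulfate through the metallothionein promoter; % is set by controls: 0 for no effect and ±100 for the full control effect; nearly all actives have a fitted effect of over 50% in size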
RORgamma inh = inhibitors of mouse ROR gamma transcriptional activity; P51450; 310,000 compounds, 5.4% hits; Drosophila S2 Gal4-RORgamma UAS-luciferase reporter, 20 h; Potency, µM (doses to about 53.6 µM), without a hit: at the highest dose activity change, negative = inhibition, most hits filed as inhibitors; note: % is set by controls: 0 for no effect and ±100 for the full control effect; nearly all actives have a fitted effect of over 60% in size
Target sequence (P51450 whole entry, looked up, the tested form may be a part): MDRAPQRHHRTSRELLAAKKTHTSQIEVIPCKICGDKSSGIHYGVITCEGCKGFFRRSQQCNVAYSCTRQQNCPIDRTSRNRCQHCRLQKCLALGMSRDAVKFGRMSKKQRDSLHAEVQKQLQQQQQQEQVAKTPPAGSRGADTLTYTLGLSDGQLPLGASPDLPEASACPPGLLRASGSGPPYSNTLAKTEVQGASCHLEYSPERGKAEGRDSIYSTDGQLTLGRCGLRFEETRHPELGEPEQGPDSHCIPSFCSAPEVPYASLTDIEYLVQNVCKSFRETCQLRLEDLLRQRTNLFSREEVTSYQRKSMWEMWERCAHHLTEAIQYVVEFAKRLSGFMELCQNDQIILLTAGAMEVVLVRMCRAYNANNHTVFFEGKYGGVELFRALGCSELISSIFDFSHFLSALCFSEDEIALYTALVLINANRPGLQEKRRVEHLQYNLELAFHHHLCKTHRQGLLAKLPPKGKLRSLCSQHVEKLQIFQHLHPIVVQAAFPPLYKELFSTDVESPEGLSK
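Drosophila Schneider cells stably carrying a metallothionein-driven Gal4 DBD–ROR gamma fusion and a UAS-Photinus luciferase reporter were exposed to compound for 1 hr, then induced with copper sulfate (700 uM final) for 20 hr at ambient temperature before luminescence reading.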
ATXN viability = cell viability loss in ATXN counter-screen; S2 cells (HEK-293 line with an ATXN2-luciferase reporter) viability, CellTiter-Fluor protease fluorescence, 24 h; Potency, µM (top dose mostly 56.7 µM), hits mostly cytotoxic; 400,000 compounds, 0.49% hits; note: nearly all actives have a fitted effect of over 40% in size
TGFb SMAD3 inh = inhibitors of TGF-b signaling. 410,000 compounds, 1.2% hits. Potency, µM (titrated, usually from 46.1 µM), inactives show at the highest dose activity, negative = inhibition, actives largely listed as inhibitors. HepG2 CAGA-GFP TGF-b/SMAD3 reporter, GFP fluorescence, 18 h; TGF-beta stimulated, 500 pg/mL final; note: % is set by controls: 0 for no effect and ±100 for the full control effect; nearly all actives have a fitted effect of over 65% in size
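Inhibition was scored as loss of TGF-beta-induced (500 pg/mL final, 18 hours, 37 degrees C) GFP in HEPG2 cells carrying a CAGA-GFP reporter, in DMEM with 1% FBS. Well GFP was summed per cell; Activity was normalised to unstimulated and stimulated DMSO wells, then concentration-response fitting.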
HepG2 viability = counter-screen for TGF-b inhibitors: cytotoxicity in HepG2 cells; HepG2 CAGA-GFP viability, ATP luminescence, 18 h; Potency, µM (highest dose often 46.1 µM), inactives show top-dose activity change, negative = cytotoxicity, usual class: cytotoxic; 410,000 compounds, 0.76% hits; AID 588856
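HepG2 CAGA-GFP cells (1000/well, DMEM with 1% FBS) received compound, then TGF-beta at 500 pg/mL final, and were incubated 18 hours at 37 degrees C. Viability was read by CellTiter-Glo luminescence. Media-only wells were set as complete cell-killing and DMSO as no toxicity.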
ATXN2 expr inh = reduces ATXN2 reporter expression in HEK-293 cells. HEK-293 ATXN2-luciferase reporter, luminescence, 24 h. Potency, µM (doses to about 57 µM), for inactives: top-dose activity change, negative = inhibition, most hits filed as inhibitors. 360,000 compounds, 0.72% hits. AID 1745845; note: % is set by controls: 0 for no effect and ±100 for the full control effect; nearly all actives have a fitted effect of over 55% in size
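ATXN2-luciferase reporter cells (luciferase flanked by upstream and downstream ATXN2 gene portions) were treated 24 h at 37 °C with compounds at up to 57 uM. SteadyGlo luminescence gave expression; GF-AFC fluorescence gave viability.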
The depositor's hits bear a star; i = inactive; ? = inconclusive; nt = no result shown; [ ] = dose if it differs, or a comment. Calls come from the whole dose curve; as a rule, active = well fitted curve in the direction sought with a large enough effect; inconclusive = small, poorly fitted or top-dose-only effect, or another doubt; inactive = no such curve, though single readings can be large; an effect the other way counts as inactive or inconclusive. Potency is the fitted concentration of half-maximal effect.

SMILES	Gal4-VP16 FLuc	RORgamma inh	ATXN viability	TGFb SMAD3 inh	HepG2 viability	ATXN2 expr inh
Cc1ccccc1OCC(=O)Nc1ccc(S(=O)(=O)Nc2ncccn2)cc1	nt	nt	i	-2%	-1%	-9%
CSc1ccc(CN2CCC2(C)C(=O)NC2CCc3ccccc32)cc1 (centres undefined)	nt	nt	i	?	-29%	3%
C/C(Cn1nnc([N+](=O)[O-])n1)=N\NC(=O)c1ccc(Cl)c(Cl)c1	?	13µM*	?	10µM*	14µM*	?
C[C@@H](C(=O)O)c1ccc(N2Cc3ccccc3C2=O)cc1	2µM*	1.1µM*	i	nt	nt	nt
N#Cc1cc(-c2ccccc2)[nH]c1-c1nccc2ccccc12	?	10µM*	nt	?	-37%	nt
CN(C)CCNc1nc(-c2ccco2)c2c(c1C#N)CC(C)(C)OC2	0%	-4%	i	-19%	3%	-32%
O=C(O)Cn1ccnc1[N+](=O)[O-]	nt	nt	i	3%	2%	nt
Cc1onc(-c2ccccc2)c1C(=O)NC(=S)Nc1sc2c(c1C#N)CCCC2	-88%	3.5µM*	i	-19%	-26%	7%
Cc1cccc(C(=O)Nc2cc3c(cc2C)n(C)c(=O)n3C)c1	nt	nt	nt	32%	-4%	nt
Cc1ccc(Nc2nc(N/N=C\c3ccc4c(c3)OCO4)nc(N3CCOCC3)n2)cc1	-18%	8.9µM*	i	-20%	-41%	?
Cc1ccccc1C(=O)NNC(=O)C(=O)Nc1cccc(Cl)c1C	?	32%	i	13%	-12%	4%
COc1ccc(C(=O)/C=C/C(=O)N(Cc2ccccc2OC)C(C(=O)NC2CCCCC2)c2ccncc2)c(O)c1 (centres undefined)	0%	4%[10 µM]	nt	?	9%	24µM*
CCCCC(=O)Nc1ccc(C)c(S(=O)(=O)N2CCCCCC2)c1	nt	nt	i	?	-20%	-9%
CCc1ccc(NC(=O)CSC2=Nc3ccccc3C3=NC(CC(=O)NCc4ccc5c(c4)OCO5)C(=O)N23)cc1 (centres undefined)	nt	nt	25µM*	-33%	-29%	8%
O=C(NC(=S)NCc1ccc(-c2nc3ccccc3s2)cc1)c1ccco1	5.6µM*	7.1µM*	i	-43%	-45%	8%
Cc1ccc(-n2c(-c3ccc(Cl)cc3Cl)n[nH]c2=S)cc1	5µM*	3.2µM*	i	-8%	-11%	-22%
O=C(N/N=C/c1ccc2c(c1)OCO2)c1sc2cc(Cl)ccc2c1Cl	-8%	-26%[10 µM]	?	-1%	1%	-29%
O=C(NCc1cc([N+](=O)[O-])ccc1O)c1cccnc1Sc1ccccc1	11µM*	10µM*	?	-1%	-1%	-17%
CC(=O)n1nnc2ccccc21	-1%	-12%	nt	-15%	4%	nt
COc1cccc(CN2C(=O)NC(C)(C3CCN(Cc4cc(Cl)ccc4O)CC3)C2=O)c1OC (centres undefined)	nt	nt	i	nt	nt	nt
CC(OC(=O)c1ccccc1OCCOc1ccccc1)C(=O)Nc1ccc(Br)cc1 (centres undefined)	nt	nt	nt	4%	-26%	nt
COc1cc(=O)n2c(c1C(=O)NCc1nonc1C)CCN(Cc1c[nH]c3ccccc13)CC2	nt	nt	i	nt	nt	nt
N#CCN1C(=S)N=C(Nc2cccc(Cl)c2)C12CCCCC2	?	2.8µM*	i	13%	1%	-1%
CCc1ccc(NC(=O)c2ccc(CN3CC(=O)N4CCCCC4C3=O)cc2)cc1 (centres undefined)	nt	nt	nt	?	-26%	nt
